{"source": "paper PMC5540273", "about": "(PLoS ONE, 2017);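 note: KINOMEscan kinase panel screen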"}
{"test_system": "PRKX", "conditions": "concentration: 1 μM, replicates: in singlicate; n = 1", "units": {"%Inh": "%"}}
{"compound": "Cc1occc1-c1ncc(OC[C@@H](N)Cc2c[nH]c3ccccc23)cc1-c1ccc2[nH]nc(C)c2c1.O=C(O)C(F)(F)F", "note": "[GSK682037]", "%Inh": 56}
{"compound": "C[C@@H]1CC[C@@H](C(=O)Nc2ccccc2)CN1c1cc(-c2ccc3c(N)n[nH]c3c2)nc(N)n1", "note": "[GSK2286062]", "%Inh": 5}
{"compound": "O=c1[nH]cc(-c2ccc(N3CCOCC3)cc2)c2sc(-c3cn[nH]c3)cc12", "note": "[GSK2276055]", "%Inh": 10}
{"compound": "COc1cccc(C2=C(Nc3ccc(Cl)c(C(=O)O)c3)C(=O)NC2=O)c1", "note": "[SB-390769]", "%Inh": 0}
{"test_system": "PRP4", "conditions": "concentration: 1 μM, replicates: in singlicate; n = 1", "units": {"%Inh": "%"}}
{"compound": "COC(=O)Nc1nc2cc(Oc3ccc(NC(=O)Nc4cc(C(F)(F)F)ccc4F)cn3)ccc2[nH]1.Cl.Cl", "note": "[GW681170]", "%Inh": 22}
{"compound": "Fc1ccc(-c2ncn(C3CCNCC3)c2-c2ccnc(Oc3ccc(-c4ccccc4)cc3)n2)cc1", "note": "[SB-245391]", "%Inh": 0}
{"compound": "Cc1ccc(C)c(NC(=O)NC2CCN(c3ccnc(Nc4ccc(F)cc4)n3)C2)c1", "note": "(stereo not drawn) [GSK1379720]", "%Inh": 51}
{"compound": "CSc1cccc2c(-c3ccncn3)c(-c3ccc(F)cc3)nn12", "note": "[GW514786]", "%Inh": 19}
{"compound": "Oc1cc(Nc2ccnc3cc(I)ccc23)ccc1F", "note": "[GW552771]", "%Inh": 18}
{"compound": "Cc1ccc(S(=O)(=O)Nc2ccc(Nc3nccc(Nc4cccc5[nH]ncc45)n3)cc2)cc1", "note": "[GSK581271]", "%Inh": 53}
{"compound": "COc1cccc(-c2ccc3c(NC(=O)C4CC4)n[nH]c3n2)c1", "note": "[SB-710903]", "%Inh": 70}
{"compound": "O=C(Nc1cccc(-c2nn3ccccc3c2-c2ccnc(Nc3cccc(C(F)(F)F)c3)n2)c1)c1c(F)cccc1F", "note": "[GSK292658]", "%Inh": 5}
